Bioassay records as filed in PubChem.
AHR act – AHR activators, primary screen, cell-based, luminescence, luciferase reporter, human | Aryl hydrocarbon receptor (Homo sapiens), P35869 | AHR-responsive luciferase reporter cells | activation, % at 5 µM | 320,000 tested, 2.5% active; in the data active means activation above about 47%
PLC-gamma1 inh – PLC-gamma1 enzyme inhibitors, primary screen, biochemical, fluorescence, purified enzyme. AID 720700, 2013. 370,000 tested, 0.84% active. fluorogenic substrate. 1-phosphatidylinositol 4,5-bisphosphate phosphodiesterase gamma-1 (Homo sapiens), P19174. inhibition, % at 12.2 µM
Yeast superoxide – reduction of superoxide in aged yeast, primary screen, HTS | AID 2690, 2010 | superoxide response (% of plate mean), % at 10 µM | 330,000 tested, 0.18% active | S. cerevisiae aged cells, superoxide DHE fluorescence; hits give low values;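 active means superoxide response under a set limit, about three screen SD below normal, cut at about 65% in these data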;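 further: yeast aged for seven days with compound at 30 °C before DHE staining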
sPLA2-III inh – human group III sPLA2 inhibitors, primary screen, biochemical, QFRET, BODIPY PC-A2 liposome substrate. Group 3 secretory phospholipase A2 (Homo sapiens), Q9NZ20. QFRET BODIPY PC-A2 liposome hydrolysis, fluorescence. inhibition, % at 12.2 µM. 370,000 tested, 0.56% active. AID 743126, 2013;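 active means inhibition above mean plus 3 SD of compounds lying within the high and low control bounds, cut at about 19% in these data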
HIF act – HIF pathway transcriptional activators, primary screen, cell-based, U2OS HRE-luciferase, luminescence | U2OS HRE-luciferase reporter; normalized: DMSO 0%, desferrioxamine 100% | activation, % at 7.5 µM (by protocol) | 300,000 tested, 0.32% active;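 active means mean activation of at least 10% of the iron chelator positive control signal, with at least half of replicates also reaching 10%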
PLC-beta3 inh – human PLC-beta3 inhibitors, primary screen, biochemical, fluorescence | 1-phosphatidylinositol 4,5-bisphosphate phosphodiesterase beta-3 (Homo sapiens), Q01970 | Purified PLC-beta3, fluorogenic substrate | inhibition, % at 12.2 µM | 370,000 tested, 0.18% active | AID 720704, 2013; in the data active means inhibition above about 11%
PLCgamma1 ctr – PLC-gamma1 enzyme inhibitors, counter-screen for PLC-beta3 inhibitor project, biochemical, fluorescence | shares compounds with PLC-gamma1 inh | purified PLC-gamma1, fluorogenic substrate | inhibition, % at 12.3 µM | 3,300 tested, 3.1% active | AID 743258, 2014
PLCb3 confirm – PLC-beta3 inhibitor confirmation, biochemical, fluorescence, purified enzyme; shares compounds with PLC-gamma1 inh; inhibition, % at 12.3 µM; 3,300 tested, 1% active; fluorogenic substrate fluorescence; in the data active means inhibition above about 11%
Each line names hits and unclear results; the compound was inactive in the other large screens (follow-up assays come after a bar, where shown). In the library only some 3.9% were active in any assay of this set; here they are far more common. Unless noted, no stated cut-off is given here; in the data, active means inhibition above about 9.5%; inactive means the rest.

CCC(C(=O)Nc1ccccc1N1CCCC1)c1ccccc1Cl (stereo not given)	none (no result: AHR act, Yeast superoxide, HIF act)
N/C(Cc1ccc(Cl)c(Cl)c1)=N\OC(=O)c1cccs1	PLC-beta3 inh 11.5 | PLCgamma1 ctr inactive | PLCb3 confirm inactive
Cc1cc(Br)cc2c(C(=O)NCC3CCCO3)cc(-c3cccs3)nc12 (stereo not given)	PLC-gamma1 inh 12.1 | PLCgamma1 ctr inactive | PLCb3 confirm inactive
Cc1ccc2cc(CCNC(=O)C3CCCCC3)c(=O)[nH]c2c1C	none
O=C(CCSc1ccccc1Cl)Nc1cccc([N+](=O)[O-])c1	PLC-gamma1 inh 11.0 | PLCgamma1 ctr inactive | PLCb3 confirm inactive
Cn1nc(C(=O)NCC(=O)Nc2ccc(F)c(F)c2)ccc1=O	none (no result: AHR act, Yeast superoxide, HIF act)
CC1CCCN(C(=O)c2ccc(NS(=O)(=O)c3cccc([N+](=O)[O-])c3)cc2)C1 (stereo not given)	PLC-gamma1 inh 16 | PLCgamma1 ctr inactive | PLCb3 confirm inactive
C[C@@H](NC(=O)C[C@H]1CC[C@H]2[C@@H](COc3ccc(NC(=O)Nc4ccccc4)cc3C(=O)N2C)O1)c1ccccc1	PLC-gamma1 inh 11.6 (no result: AHR act, Yeast superoxide, HIF act) | PLCgamma1 ctr inactive | PLCb3 confirm inactive
O=C(CSCC(=O)N1CCOCC1)Nc1ccccc1	PLC-gamma1 inh 11.1 (no result: HIF act) | PLCgamma1 ctr inactive | PLCb3 confirm inactive
CC(SC(C)C(=O)NN=Cc1cccc(Cl)c1)C(=O)NN=Cc1cccc(Cl)c1 (stereo not given)	PLC-beta3 inh 11.1 (no result: AHR act, Yeast superoxide, HIF act) | PLCgamma1 ctr inactive | PLCb3 confirm inactive
Cc1ccc(NC2=CC(=O)C(=O)c3ccccc32)c(C)c1	none (no result: HIF act)
Cc1ccccc1NC(=O)c1cccc(C(=O)Nc2ccccc2C)n1	none
COc1ccc(CCNC(=O)Nc2nc(CN)cs2)cc1OC	none (no result: AHR act, Yeast superoxide, HIF act)
CC(C)c1onc(C(=O)N2CCCCCC2)c1[N+](=O)[O-]	PLC-gamma1 inh 15.1 | PLCgamma1 ctr inactive | PLCb3 confirm inactive
O=C(c1cnsn1)N1CCN(c2ccccc2)CC1	PLC-beta3 inh 10.9 (no result: HIF act) | PLCgamma1 ctr inactive | PLCb3 confirm inactive
O=c1c2[nH]c3ccccc3c2ncn1CCN1CCOCC1	PLC-gamma1 inh 9.6 | PLCgamma1 ctr inactive | PLCb3 confirm inactive
C[C@H]1[C@@H](NC(=O)C#Cc2ccccc2)CC[C@@]23CCCN2C(=O)CCC[C@@H]13	none (no result: AHR act, Yeast superoxide, HIF act)
Cc1c(N2CCCCC2)[nH]c2ccccc12	none (no result: AHR act, Yeast superoxide, HIF act)
CS(=O)(=O)N1CCN(CC2CC3C=CC2C3)CC1 (stereo not given)	PLC-gamma1 inh 10.0 | PLCgamma1 ctr inactive | PLCb3 confirm inactive
COC(=O)c1ccc(N)cc1O	none
N#Cc1ccc(C23CC4(C2)[C@H](CN(Cc2ccc(-c5ccccc5)cc2)[C@@H]4c2ccccc2)C3c2ccc(C(F)(F)F)cc2)cc1 (stereo not given in full)	PLC-beta3 inh 11 | PLCgamma1 ctr inactive | PLCb3 confirm inactive
CC(=O)Nc1ccc(S(=O)(=O)NC2CC(=O)N(c3ccc(C)c(C)c3)C2)cc1 (stereo not given)	PLC-gamma1 inh 12 | PLCgamma1 ctr inactive | PLCb3 confirm inactive
Cc1ccc(-n2c(SC/C=C/c3ccccc3)nnc2-c2ccco2)cc1	none (no result: AHR act, Yeast superoxide, HIF act)
CS(=O)(=O)c1nc(-c2ccc(Br)cc2)n[nH]1	PLC-gamma1 inh 18 | PLCgamma1 ctr 15 | PLCb3 confirm inactive
CN(C)c1ccc(N=Nc2ccccc2C(=O)OCC(=O)N(C)C2CCCCC2)cc1	none
O=C(Nc1nnc(-c2ccc(F)cc2)s1)c1ccco1	none
CCCCCCSc1ccc([C@H]2N[C@@](CC(C)C)(C(=O)OC)[C@H]3C(=O)N(CC)C(=O)[C@@H]23)cc1	PLC-gamma1 inh 15.5 | PLCgamma1 ctr inactive | PLCb3 confirm inactive
O=C(CSc1ccc(Cl)cc1Cl)N1CCC(c2nc3ccccc3s2)CC1	PLC-gamma1 inh 10.7 | PLCgamma1 ctr inactive | PLCb3 confirm inactive
CCOc1ccc(C(=O)Nc2ccc(N3CCN(C(=O)c4ccco4)CC3)cc2)cc1Br	none (no result: AHR act, Yeast superoxide, HIF act)
Cc1cccc(C(=O)Nc2cc(Cl)ccc2-n2cncn2)c1[N+](=O)[O-]	none
Cc1ccccc1NC(=O)N1CCCC(c2nc(-c3ccc(C(C)C)cc3)no2)C1 (stereo not given)	PLC-gamma1 inh 10.1 | PLCgamma1 ctr inactive | PLCb3 confirm inactive
Cc1cc(C(=O)NNC(=O)C(C)(C)Oc2ccc(Cl)cc2)c(C)o1	none (no result: HIF act)
Cc1nc(Nc2c(Cl)cccc2Cl)sc1C(=O)Nc1ccccc1	PLC-gamma1 inh 9.6 | PLCgamma1 ctr inactive | PLCb3 confirm inactive
C=CCN1[C@@H](CC(C)C)COc2cc(N3CCSCC3)ccc2S1(=O)=O	none (no result: AHR act, Yeast superoxide, HIF act)
CN1CCC(N(C)C(=O)/C(C#N)=C\c2ccc(OC(F)F)cc2)CC1	none (no result: AHR act, Yeast superoxide, HIF act)
CCC[C@H]1[C@@H](NC(=O)NCC)CC[C@@]23CCCN2C(=O)CCC[C@@H]13	none (no result: AHR act, Yeast superoxide, HIF act)
CCOC(=O)c1cnc2ccc(Br)cc2c1NCC(C)O (stereo not given)	PLC-gamma1 inh 12.4 (no result: AHR act, Yeast superoxide, HIF act) | PLCgamma1 ctr inactive | PLCb3 confirm inactive
Cc1ccc(SCC(=O)NCC2CCCO2)cc1 (stereo not given)	PLC-gamma1 inh 11 | PLCgamma1 ctr inactive | PLCb3 confirm inactive
CC(C)(C)OC(=O)N/N=C/c1cccn1-c1ccc([N+](=O)[O-])cc1	none
CCOC(=O)C1CCN(Cc2cnc(Oc3ccc(OC)cc3)s2)CC1	PLC-beta3 inh 11 | PLCgamma1 ctr inactive | PLCb3 confirm inactive
N#Cc1ccccc1CSc1ccccn1	PLC-beta3 inh 11.1 | PLCgamma1 ctr inactive | PLCb3 confirm inactive
CC(C)(C)OC(=O)Nc1ccccc1-n1nnnc1C(C(=O)c1ccc(F)cc1)N1CCOCC1 (stereo not given)	none (no result: AHR act, Yeast superoxide, HIF act)
CCOC(=O)c1ccc(NC(=O)c2nc(SC)ncc2Cl)cc1	none
